Source: the supplement of paper PMC6555819

system: RARg homodimer (NR concentration 270 nM); test: PBM binding z-score (relative to random genomic background probes); higher = stronger binding; sequences stand for … in GC…GCGATTGACAGCGTAGAATGAAGG
Method in brief: (§1)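 Scanned fluorescence from custom Agilent 4×180K protein-binding microarrays was regression-normalized. Binding z-scores use random background probes as reference. Ligand-free nuclear receptor dimers were incubated on the arrays for 1 h and detected with antibodies against each partner (one per run).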

Row | Sequence | PBM binding z-score
1 | CCTGCTAGGTCATGGTCGGCTAATCTACAGTATG | 4.63
2 | TCATATAGGTAAAAGGTGAAAGCCGGTGTGGTAA | 0.955
3 | CCTATTAGTTGACCATAAGCGCAACCGAAGCTCG | 0.455
4 | TCGAGTAGGTCACCAATGGGGCATTCAGCTTTCT | 4.61
5 | CCTAGTTGGTCAGGAGGTCACACAACGGATATGA | 4.4
6 | ATATGTAGGTTACATCCGGGTCATTCCGGCTATG | 2.07
7 | TCTTGTAGATCAACAGGACGTTAAGAAAGATCGA | 0.151
8 | ACTAGCAGGCCAAGGGTCACACAAGATTAGTCCG | 4.2
9 | CCCGACAGGTGAGAAGGTAACTCAGCCTCGATTA | 0.328
10 | ATCTCTAGGTAAAAGTTCAGGGAATCCCGAGGAT | 2.18
11 | CCGACAGGGGCAGAAAGGTTACCATACCATCCGG | 1.71
12 | TGAATGAGGTAAAAGATCAGGGAACGTGGCGTCG | 0.294
13 | CGAACTAGGTCATTGACAGGACAGTGCATAGTAA | 4.3
14 | CCGACTGTGGCAGAAAGGTTACCATACCATCCGG | 0.761
15 | TTACCAAGGTGAGCTGAGGTCTTTGATCCAACTC | 0.384
16 | TCTGCTAGGTCATTTGGTCAGCTAACGAGCTGCC | 4.17
17 | GGAACGAGGGCATAGTTGATAGCATCTGTCGACG | 1.22
18 | ACTCGCAGGCCAAGTTTGGGTCACTCAAACAAAG | 1.73
19 | CTCGAAAGGTCGTGCTCGGGTGAGTATACCAAAC | 3.77
20 | ATCTCTAGGTAACCAACTTCAGTGAATGCCGAAC | 0.26

Row | Sequence | PBM binding z-score
21 | CCTACTGGGCCACGAAAGGACATTGATTCAGTGA | 1.01
22 | TCTTGTAGATCAGCAGGTTAAGACAGCTGGCCAA | -0.276
23 | CGTCCAAGGTCAAGGCTAGGTCAGTGAAAGCATT | 7.4
24 | ATCTCTAGGTAAAGTTCGGTGAAAGATCGATAGA | 0.694
25 | GCTGCTAGGTCAGGTTGGACAGCTAACGGGTACG | 3.42
26 | CAGACTAGGTCACGAAAGGTCAAAGTCGAATGAC | 8.73
27 | ACTATTGGTTGAGACGAGGGCAACCGATAGGTTG | 0.715
28 | GCTGCTAGGTCAGGTTGCTCAGCTAACGGGTACG | 2.99
29 | AGAATGAGGTTATACGTAGATTAGGGAAGAAAGT | 1.05
30 | TCGAGTATGTTACCAATGGGGCATTCAGCTTTCT | -0.492
31 | ATATGTAGGTTATCGGGTAATTCAGTTTGCGCAT | 0.821
32 | CCAACTGGGCCATTCAGAGGTCATTGATCATATG | 2.94
33 | AGTCAAAGTTCACTAGGTAACGAAAGATTCAGCT | 5.55
34 | ATATGTAGGTTACACCCGGGTCATTCAGGCTATG | 2.06
35 | TCGCCTAGGTCAGATCGGGCCAGTATACGCTATA | 3.24
36 | ACTAGATGGTCAGCTGAGGTCACACACAATTCGG | 4.75
37 | CATACAGAGTCAGCTAGGCCAGAGTAGGGACGGC | 0.105
38 | GCAACTGGGGCATCAGCAGGTTACCATAACTTAA | 0.473
39 | GTACCAACGTGAATAGGTCGTTGATGAGTAGGCG | 0.237

system: RXRa DBDmut IVT, anti-RXR (DBD mutation: RXRa K156A/R161A, NR concentration 90 nM); test: as above
Method in brief: as §1

Row | Sequence | PBM binding z-score
40 | CCTGCTAGGTCATGGTCGGCTAATCTACAGTATG | 1.75
41 | TCATATAGGTAAAAGGTGAAAGCCGGTGTGGTAA | 1.45
42 | CCTATTAGTTGACCATAAGCGCAACCGAAGCTCG | 0.856
43 | TCGAGTAGGTCACCAATGGGGCATTCAGCTTTCT | 0.972
44 | CCTAGTTGGTCAGGAGGTCACACAACGGATATGA | 0.815
45 | ATATGTAGGTTACATCCGGGTCATTCCGGCTATG | 1.21
46 | TCTTGTAGATCAACAGGACGTTAAGAAAGATCGA | 0.714
47 | ACTAGCAGGCCAAGGGTCACACAAGATTAGTCCG | 0.3
48 | CCCGACAGGTGAGAAGGTAACTCAGCCTCGATTA | -0.142
49 | ATCTCTAGGTAAAAGTTCAGGGAATCCCGAGGAT | 0.858
50 | CCGACAGGGGCAGAAAGGTTACCATACCATCCGG | -0.361
51 | TGAATGAGGTAAAAGATCAGGGAACGTGGCGTCG | -0.708
52 | CGAACTAGGTCATTGACAGGACAGTGCATAGTAA | 2.22
53 | CCGACTGTGGCAGAAAGGTTACCATACCATCCGG | -0.111
54 | TTACCAAGGTGAGCTGAGGTCTTTGATCCAACTC | -0.584
55 | TCTGCTAGGTCATTTGGTCAGCTAACGAGCTGCC | 2.58
56 | GGAACGAGGGCATAGTTGATAGCATCTGTCGACG | 2.25
57 | ACTCGCAGGCCAAGTTTGGGTCACTCAAACAAAG | 0.0285
58 | CTCGAAAGGTCGTGCTCGGGTGAGTATACCAAAC | 1.4
59 | ATCTCTAGGTAACCAACTTCAGTGAATGCCGAAC | 0.264

Row | Sequence | PBM binding z-score
60 | CCTACTGGGCCACGAAAGGACATTGATTCAGTGA | -0.0534
61 | TCTTGTAGATCAGCAGGTTAAGACAGCTGGCCAA | 0.415
62 | CGTCCAAGGTCAAGGCTAGGTCAGTGAAAGCATT | 3.43
63 | ATCTCTAGGTAAAGTTCGGTGAAAGATCGATAGA | 0.694
64 | GCTGCTAGGTCAGGTTGGACAGCTAACGGGTACG | 0.208
65 | CAGACTAGGTCACGAAAGGTCAAAGTCGAATGAC | 2.27
66 | ACTATTGGTTGAGACGAGGGCAACCGATAGGTTG | 0.116
67 | GCTGCTAGGTCAGGTTGCTCAGCTAACGGGTACG | 0.623
68 | AGAATGAGGTTATACGTAGATTAGGGAAGAAAGT | 1.49
69 | TCGAGTATGTTACCAATGGGGCATTCAGCTTTCT | 0.904
70 | ATATGTAGGTTATCGGGTAATTCAGTTTGCGCAT | 0.617
71 | CCAACTGGGCCATTCAGAGGTCATTGATCATATG | 1.22
72 | AGTCAAAGTTCACTAGGTAACGAAAGATTCAGCT | 3.95
73 | ATATGTAGGTTACACCCGGGTCATTCAGGCTATG | 0.528
74 | TCGCCTAGGTCAGATCGGGCCAGTATACGCTATA | 0.643
75 | ACTAGATGGTCAGCTGAGGTCACACACAATTCGG | 1.45
76 | CATACAGAGTCAGCTAGGCCAGAGTAGGGACGGC | -0.231
77 | GCAACTGGGGCATCAGCAGGTTACCATAACTTAA | 0.26
78 | GTACCAACGTGAATAGGTCGTTGATGAGTAGGCG | -0.361
